Laboratory results: the supplement of paper PMC10849652
Targets with a hit are over-represented here; the source holds about 8,800 in all. About 0.5% of all pairs of compound and target were hits.

Columns and labels:
Assay in all cases: log2 fold change, soluble protein after heating vs DMSO (PISA); higher = thermal stabilisation; K562 lysate, 10 uM; active = over 0.2 and 3.5 SD of the protein, either way, in both replicates (recomputed)
[1] = compound: C=CC(=O)N1CCC[C@@H](n2nc(-c3ccc(Oc4ccccc4)cc3)c3c(N)ncnc32)C1 [ibrutinib]
In short: (§1)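 Pellets of K562 cells were dounce-homogenised in PBS pH 7.4 with 1 mM MgCl2, and the crude extract was held at 1 mg/mL protein for a 30 min treatment with 10 μM compound. Aliquots were heated for 3 min over 48°C-58°C and pooled before NP-40 was added to 0.5% at 4°C. The supernatant from 21,000xg for 90 min was quantified by TMTpro 16plex LC-MS/MS with channel sums equalised. Values are reported from duplicates as log-two fold change in thermal stability relative to solvent controls.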

[2] = compound: CC(=O)c1cnc2ccc(-c3cc(Cl)c(O)c(Cl)c3)nc2c1N[C@H]1CC[C@H](CN(C)C)CC1
In short: as §1

[3] = compound: CC(C)(C)Cn1c(N)nc2ccc(-c3[nH]c(C(C)(C)C)nc3-c3ccc(F)cc3)nc21 [ralimetinib]
In short: as §1

[4] = compound: CC(C)(O)CC(=O)NCCn1ccc2ncnc(Nc3ccc(Oc4cccc(C(F)(F)F)c4)c(Cl)c3)c21
In short: as §1

[5] = compound: CC(C)C1=C2N=C(C=C(N2N=C1)NCC3=CC=CC=C3)NCCCCCCN
In short: as §1

[6] = compound: CC1=C(C(CC(=O)N1)C2=CC=C(C=C2)C(F)(F)F)C(=O)NC3=C(C=C4C(=C3)C=NN4)F
In short: as §1

[7] = compound: CC1=C(C2=C(C=C1)C(=O)C3=CC=CC=C3N2CCCN)C
In short: as §1

[8] = compound: CC1=C(C=C(C=C1)NC(=O)C2=CC(=CC=C2)C(C)(C)C#N)NC3=CC4=C(C=C3)N=CN(C4=O)C
In short: as §1

[9] = compound: CC1=C(C=C(C=C1)NC(=O)C2=CC(=CC=C2)N(C)C)NC(=O)C3=CC=C(C=C3)O
In short: as §1

[10] = compound: CC1=CC=C(C=C1)SC2=C3C=C(SC3=CN=C2)C(=O)N
In short: as §1

[11] = compound: CCCS(=O)(=O)Nc1ccc(F)c(C(=O)c2c[nH]c3ncc(-c4ccc(Cl)cc4)cc23)c1F [vemurafenib]
In short: as §1

[12] = compound: CCCS(=O)(=O)Nc1ccc(F)c(C(=O)c2c[nH]c3ncc(Cl)cc23)c1F
In short: as §1

[13] = compound: CCN(CCCOc1ccc2c(Nc3cc(CC(=O)Nc4cccc(F)c4)[nH]n3)ncnc2c1)CCOP(=O)(O)O [barasertib]
In short: as §1

[14] = compound: CC[C@@H]1C(=O)N(C)c2cnc(Nc3ccc(C(=O)NC4CCN(C)CC4)cc3OC)nc2N1C1CCCC1
In short: as §1

[15] = compound: CC[C@@H]1C(=O)N(C)c2cnc(Nc3ccc(C(=O)N[C@H]4CC[C@H](N5CCN(CC6CC6)CC5)CC4)cc3OC)nc2N1C(C)C [volasertib]
In short: as §1

[16] = compound: CCn1c(C(=O)N(C2CC2)C2CC2)cc2c3c(ncn3C)c(Nc3cc(C)n(C)n3)nc21
In short: as §1

[17] = compound: CCn1cc(-c2ccnc3[nH]c(-c4cccc(CN(C)C)c4)cc23)c(-c2ccc(NC(=O)N(C)C)cc2)n1
In short: as §1

[18] = compound: CN1CCC(CNc2ccc3ncc(-c4cccc(OC(F)(F)F)c4)n3n2)CC1
In short: as §1

[19] = compound: CN1CCN(CCOc2cc(OC3CCOCC3)c3c(Nc4c(Cl)ccc5c4OCO5)ncnc3c2)CC1 [saracatinib]
In short: as §1

[20] = compound: CN1CCN(c2nc(C3=C(c4c[nH]c5ccccc45)C(=O)NC3=O)c3ccccc3n2)CC1 [sotrastaurin]
In short: as §1

Measured: log2 fold change

CNOT4 isoform 6 (UniProt O95628)
UniProt O95628, sequence (O95628 whole entry, looked up): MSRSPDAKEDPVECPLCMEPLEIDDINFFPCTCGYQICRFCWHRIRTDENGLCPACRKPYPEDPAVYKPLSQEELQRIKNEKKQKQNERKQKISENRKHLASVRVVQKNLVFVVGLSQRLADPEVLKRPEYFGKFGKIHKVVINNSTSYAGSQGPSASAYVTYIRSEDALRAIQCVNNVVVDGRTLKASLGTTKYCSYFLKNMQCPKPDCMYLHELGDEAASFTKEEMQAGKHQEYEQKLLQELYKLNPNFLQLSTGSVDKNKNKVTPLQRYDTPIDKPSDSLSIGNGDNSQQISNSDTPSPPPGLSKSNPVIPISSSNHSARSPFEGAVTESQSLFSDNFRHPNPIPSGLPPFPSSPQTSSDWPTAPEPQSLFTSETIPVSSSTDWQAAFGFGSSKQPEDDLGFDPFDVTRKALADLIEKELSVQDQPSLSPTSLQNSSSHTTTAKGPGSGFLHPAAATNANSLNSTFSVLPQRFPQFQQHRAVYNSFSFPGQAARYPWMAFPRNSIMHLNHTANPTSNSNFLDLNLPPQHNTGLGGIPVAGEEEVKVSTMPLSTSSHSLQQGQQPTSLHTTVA
inactive: [1] -0.004 | [2] 0.021 | [3] 0.033 | [4] -0.007 | [5] -0.003 | [6] 0.049 | [7] 0.037 | [9] -0.026 | [10] 0.012 | [11] -0.052 | [12] 0.008 | [13] -0.014 | [14] 0.057 | [15] 0.009 | [16] 0.108 | [17] -0.053 | [18] 0 | [19] 0.057 | [20] -0.005
active: [8] -0.281

DOK1 (UniProt Q99704)
inactive: [1] 0.023 | [2] 0.01 | [3] 0.017 | [4] 0.014 | [5] -0.029 | [6] 0.137 | [7] 0.018 | [8] 0.017 | [9] 0.014 | [10] -0.135 | [11] 0.028 | [12] 0.061 | [13] -0.027 | [14] -0.113 | [15] -0.026 | [16] 0.021 | [17] -0.055 | [18] 0.101 | [19] 0.024 | [20] 0.029

CTNNBL1 (UniProt Q8WYA6)
inactive: [1] 0 | [2] 0.047 | [3] -0.095 | [4] -0.169 | [5] 0.017 | [6] -0.051 | [7] -0.04 | [8] 0.015 | [9] 0.056 | [10] 0.01 | [11] 0.004 | [12] 0.016 | [13] 0.005 | [14] -0.042 | [15] -0.041 | [16] -0.16 | [17] -0.013 | [18] -0.091 | [19] 0.023 | [20] 0.015

DNAJC3 (UniProt Q13217)
UniProt Q13217, sequence (Q13217 whole entry, looked up): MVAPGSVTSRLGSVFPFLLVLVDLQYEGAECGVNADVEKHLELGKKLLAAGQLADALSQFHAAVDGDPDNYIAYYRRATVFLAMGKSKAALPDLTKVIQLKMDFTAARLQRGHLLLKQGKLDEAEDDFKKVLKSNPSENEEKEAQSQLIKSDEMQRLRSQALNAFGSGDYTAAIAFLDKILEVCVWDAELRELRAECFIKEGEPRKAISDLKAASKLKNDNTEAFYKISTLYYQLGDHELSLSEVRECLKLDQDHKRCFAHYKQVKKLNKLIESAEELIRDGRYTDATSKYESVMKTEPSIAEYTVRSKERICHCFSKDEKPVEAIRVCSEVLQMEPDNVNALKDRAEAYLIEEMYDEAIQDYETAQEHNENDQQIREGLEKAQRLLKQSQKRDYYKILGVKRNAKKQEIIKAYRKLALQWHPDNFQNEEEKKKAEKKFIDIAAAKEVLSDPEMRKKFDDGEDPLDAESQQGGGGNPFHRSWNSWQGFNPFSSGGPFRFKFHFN
inactive: [1] 0.009 | [2] -0.004 | [3] -0.022 | [4] 0.007 | [5] -0.021 | [6] 0.024 | [7] 0.006 | [8] -0.011 | [9] -0.054 | [10] -0.018 | [11] -0.016 | [12] 0.009 | [13] 0.006 | [14] 0.023 | [15] -0.004 | [16] 0.082 | [17] 0.016 | [18] -0.076 | [19] 0.008 | [20] -0.109

CMBL (UniProt Q96DG6)
UniProt Q96DG6, sequence (Q96DG6 whole entry, looked up): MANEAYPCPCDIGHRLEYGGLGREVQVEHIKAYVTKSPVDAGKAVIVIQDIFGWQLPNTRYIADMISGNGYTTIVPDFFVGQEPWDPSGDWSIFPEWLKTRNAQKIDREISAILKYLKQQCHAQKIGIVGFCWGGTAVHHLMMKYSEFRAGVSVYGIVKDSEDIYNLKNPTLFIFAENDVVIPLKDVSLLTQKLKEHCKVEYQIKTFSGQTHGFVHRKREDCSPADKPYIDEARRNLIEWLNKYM
inactive: [1] -0.059 | [3] 0.018 | [4] -0.009 | [5] -0.056 | [6] -0.082 | [7] 0 | [8] 0.014 | [9] -0.04 | [10] -0.011 | [11] -0.053 | [12] -0.027 | [13] -0.026 | [14] 0.081 | [15] 0.183 | [16] 0.004 | [17] -0.174 | [18] 0.129 | [19] -0.016 | [20] -0.015
active: [2] 0.22

CORO1A (UniProt P31146)
UniProt P31146, sequence (P31146 whole entry, looked up): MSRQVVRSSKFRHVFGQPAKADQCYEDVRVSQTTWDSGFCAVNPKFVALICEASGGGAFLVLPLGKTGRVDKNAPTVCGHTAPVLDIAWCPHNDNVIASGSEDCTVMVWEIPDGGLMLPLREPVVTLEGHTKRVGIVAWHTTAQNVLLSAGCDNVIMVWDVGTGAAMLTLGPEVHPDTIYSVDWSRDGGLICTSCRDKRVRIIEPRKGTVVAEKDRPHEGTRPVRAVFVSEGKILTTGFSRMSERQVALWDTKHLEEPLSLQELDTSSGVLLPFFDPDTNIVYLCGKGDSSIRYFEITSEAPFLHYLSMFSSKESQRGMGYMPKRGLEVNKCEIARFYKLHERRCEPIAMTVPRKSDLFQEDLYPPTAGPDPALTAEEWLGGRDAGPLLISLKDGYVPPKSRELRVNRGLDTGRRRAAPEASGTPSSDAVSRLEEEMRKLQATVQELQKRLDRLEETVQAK
inactive: [1] 0.028 | [2] -0.031 | [3] -0.015 | [4] -0.021 | [5] 0.055 | [6] 0.018 | [7] -0.107 | [8] 0.025 | [9] -0.036 | [10] 0.012 | [11] -0.021 | [12] -0.001 | [13] 0.013 | [14] 0.025 | [15] -0.035 | [16] 0.11 | [17] -0.113 | [18] 0.021 | [19] -0.169 | [20] -0.007

CTPS2 (UniProt Q9NRF8)
UniProt Q9NRF8, sequence (Q9NRF8 whole entry, looked up): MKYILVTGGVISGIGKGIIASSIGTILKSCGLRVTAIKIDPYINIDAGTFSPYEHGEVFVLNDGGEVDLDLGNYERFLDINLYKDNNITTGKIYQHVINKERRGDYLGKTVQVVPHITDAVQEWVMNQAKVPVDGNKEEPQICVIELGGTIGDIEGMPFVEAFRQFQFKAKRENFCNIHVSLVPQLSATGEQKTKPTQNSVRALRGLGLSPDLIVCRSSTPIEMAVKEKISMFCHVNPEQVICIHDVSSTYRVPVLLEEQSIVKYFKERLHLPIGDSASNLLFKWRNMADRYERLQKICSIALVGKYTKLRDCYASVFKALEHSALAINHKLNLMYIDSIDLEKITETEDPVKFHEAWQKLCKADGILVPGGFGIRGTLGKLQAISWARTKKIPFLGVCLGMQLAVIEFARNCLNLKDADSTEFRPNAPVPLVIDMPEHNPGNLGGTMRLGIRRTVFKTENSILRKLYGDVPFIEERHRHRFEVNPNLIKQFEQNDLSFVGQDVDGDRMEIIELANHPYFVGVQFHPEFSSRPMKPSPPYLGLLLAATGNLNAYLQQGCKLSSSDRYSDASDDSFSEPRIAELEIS
inactive: [1] 0.021 | [2] 0.006 | [3] 0.017 | [4] -0.026 | [5] -0.011 | [6] 0.008 | [7] -0.004 | [8] 0.009 | [9] 0.005 | [10] -0.009 | [11] 0.002 | [12] 0.01 | [13] 0.015 | [14] -0.028 | [15] -0.009 | [16] 0.011 | [17] -0.041 | [18] 0.058 | [19] 0.012 | [20] -0.044

CUX1 isoform 3 (UniProt P39880)
inactive: [1] 0.073 | [2] 0.002 | [3] 0.003 | [4] -0.061 | [5] 0.017 | [6] -0.022 | [7] 0.003 | [8] -0.051 | [9] 0.012 | [10] 0.005 | [11] 0.059 | [12] -0.012 | [13] -0.011 | [14] 0.028 | [15] -0.004 | [16] -0.006 | [17] 0.107 | [18] -0.152 | [19] 0.018 | [20] 0.029

DLD (UniProt P09622)
UniProt P09622, sequence (P09622 whole entry, looked up): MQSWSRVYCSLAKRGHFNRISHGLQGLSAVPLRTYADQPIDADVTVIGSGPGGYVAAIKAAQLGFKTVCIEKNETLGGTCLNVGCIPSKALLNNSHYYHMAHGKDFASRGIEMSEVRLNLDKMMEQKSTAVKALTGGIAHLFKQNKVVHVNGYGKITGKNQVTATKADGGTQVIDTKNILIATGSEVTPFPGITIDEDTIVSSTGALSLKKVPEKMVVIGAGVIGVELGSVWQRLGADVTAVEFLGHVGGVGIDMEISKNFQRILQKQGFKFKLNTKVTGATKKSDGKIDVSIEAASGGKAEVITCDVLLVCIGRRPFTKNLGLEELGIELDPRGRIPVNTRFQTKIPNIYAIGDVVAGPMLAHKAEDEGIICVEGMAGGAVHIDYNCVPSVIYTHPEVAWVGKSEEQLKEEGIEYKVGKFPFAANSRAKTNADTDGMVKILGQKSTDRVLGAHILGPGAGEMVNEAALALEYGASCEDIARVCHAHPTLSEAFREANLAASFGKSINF
inactive: [1] 0.003 | [2] 0.003 | [3] -0.006 | [4] -0.016 | [5] -0.013 | [6] -0.03 | [7] -0.006 | [8] 0.049 | [9] -0.007 | [10] 0.004 | [11] 0.007 | [12] 0.003 | [13] -0.032 | [14] 0.032 | [15] 0.057 | [16] -0.018 | [17] -0.071 | [18] 0.04 | [19] 0.009 | [20] -0.015

CWC22 (UniProt Q9HCG8)
active: [17] 0.393 | [18] -0.273
inactive: [1] 0.027 | [2] -0.007 | [3] 0.007 | [4] -0.002 | [5] -0.005 | [6] 0.06 | [7] 0 | [8] -0.002 | [9] 0.028 | [10] -0.009 | [11] 0.002 | [12] 0.045 | [13] 0.028 | [14] -0.209 | [15] -0.033 | [16] 0.017 | [19] -0.052 | [20] -0.013

DPM1 (UniProt O60762)
inactive: [1] -0.016 | [2] -0.018 | [3] -0.025 | [4] -0.027 | [5] -0.009 | [6] 0.033 | [7] 0.015 | [8] 0.006 | [9] 0.014 | [10] 0.023 | [11] 0.055 | [12] 0.004 | [13] -0.021 | [14] 0.039 | [15] 0.001 | [16] -0.012 | [17] -0.013 | [18] -0.058 | [19] 0.036 | [20] 0.028

DIAPH1 (UniProt O60610)
UniProt O60610, sequence (O60610 whole entry, looked up): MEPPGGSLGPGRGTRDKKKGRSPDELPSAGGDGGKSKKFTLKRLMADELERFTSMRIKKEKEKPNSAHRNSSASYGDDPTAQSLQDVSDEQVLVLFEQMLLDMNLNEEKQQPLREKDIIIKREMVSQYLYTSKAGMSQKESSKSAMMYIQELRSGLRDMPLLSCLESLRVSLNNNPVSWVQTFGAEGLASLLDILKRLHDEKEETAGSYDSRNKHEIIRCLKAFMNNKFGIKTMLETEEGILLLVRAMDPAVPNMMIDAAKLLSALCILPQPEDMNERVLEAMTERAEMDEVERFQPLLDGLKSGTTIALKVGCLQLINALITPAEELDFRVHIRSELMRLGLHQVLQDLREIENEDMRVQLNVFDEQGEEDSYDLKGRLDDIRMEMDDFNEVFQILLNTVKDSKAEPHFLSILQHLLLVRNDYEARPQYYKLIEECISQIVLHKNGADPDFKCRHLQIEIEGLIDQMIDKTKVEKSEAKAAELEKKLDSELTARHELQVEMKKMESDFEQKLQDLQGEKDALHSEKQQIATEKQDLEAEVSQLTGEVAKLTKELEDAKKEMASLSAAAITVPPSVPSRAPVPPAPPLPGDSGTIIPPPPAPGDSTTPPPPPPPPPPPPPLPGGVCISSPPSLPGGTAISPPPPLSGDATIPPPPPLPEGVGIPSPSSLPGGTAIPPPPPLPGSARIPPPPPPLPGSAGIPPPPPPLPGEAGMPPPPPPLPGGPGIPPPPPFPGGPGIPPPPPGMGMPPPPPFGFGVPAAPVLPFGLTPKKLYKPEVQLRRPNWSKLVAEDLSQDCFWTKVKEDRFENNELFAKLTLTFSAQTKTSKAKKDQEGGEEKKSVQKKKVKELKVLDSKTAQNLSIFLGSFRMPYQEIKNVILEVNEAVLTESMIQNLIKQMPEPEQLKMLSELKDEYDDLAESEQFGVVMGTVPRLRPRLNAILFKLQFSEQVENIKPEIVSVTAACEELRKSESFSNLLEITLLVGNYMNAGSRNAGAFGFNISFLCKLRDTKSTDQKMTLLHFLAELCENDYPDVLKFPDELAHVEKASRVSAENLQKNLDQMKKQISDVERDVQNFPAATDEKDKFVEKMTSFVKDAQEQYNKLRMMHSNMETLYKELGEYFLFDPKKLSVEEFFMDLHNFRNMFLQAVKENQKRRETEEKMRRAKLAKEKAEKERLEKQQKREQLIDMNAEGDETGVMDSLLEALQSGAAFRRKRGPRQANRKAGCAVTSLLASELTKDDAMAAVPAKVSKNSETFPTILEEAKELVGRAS
inactive: [1] -0.028 | [2] -0.004 | [3] -0.006 | [4] 0.005 | [5] -0.01 | [6] -0.009 | [7] 0.003 | [8] -0.004 | [9] 0.001 | [10] 0.004 | [11] -0.002 | [12] -0.007 | [13] 0.006 | [14] -0.001 | [15] -0.002 | [16] 0.009 | [17] 0.091 | [18] -0.042 | [19] -0.006 | [20] -0.001

CHML (UniProt P26374)
inactive: [1] -0.029 | [2] -0.017 | [3] -0.008 | [4] -0.004 | [5] -0.009 | [6] -0.012 | [7] 0 | [8] -0.003 | [9] -0.017 | [10] -0.006 | [11] 0.01 | [12] 0.008 | [13] 0.004 | [14] 0.011 | [15] 0.022 | [16] -0.007 | [17] -0.012 | [18] 0.026 | [19] -0.002 | [20] 0.005

CHEK1 (UniProt O14757)
UniProt O14757, sequence (O14757 whole entry, looked up): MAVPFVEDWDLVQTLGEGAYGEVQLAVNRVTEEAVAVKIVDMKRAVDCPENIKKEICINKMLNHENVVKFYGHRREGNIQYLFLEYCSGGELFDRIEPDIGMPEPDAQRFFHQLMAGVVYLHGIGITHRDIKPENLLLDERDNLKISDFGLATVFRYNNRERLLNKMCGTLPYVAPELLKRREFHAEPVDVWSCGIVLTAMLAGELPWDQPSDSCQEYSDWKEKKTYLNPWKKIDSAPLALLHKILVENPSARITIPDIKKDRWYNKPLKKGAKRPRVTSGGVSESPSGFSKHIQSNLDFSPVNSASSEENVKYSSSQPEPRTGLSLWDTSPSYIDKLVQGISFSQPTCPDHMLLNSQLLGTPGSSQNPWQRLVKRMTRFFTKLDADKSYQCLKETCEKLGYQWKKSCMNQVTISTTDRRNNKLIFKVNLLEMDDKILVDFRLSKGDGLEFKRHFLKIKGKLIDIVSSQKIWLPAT
inactive: [1] 0.019 | [2] 0.104 | [3] 0.032 | [4] -0.004 | [5] -0.003 | [6] 0.004 | [7] 0.011 | [8] 0.026 | [9] -0.005 | [10] -0.024 | [11] -0.02 | [12] 0.006 | [13] 0.015 | [14] -0.031 | [15] -0.012 | [16] -0.012 | [17] -0.008 | [18] -0.045 | [19] -0.004 | [20] -0.014

DNAH10 (UniProt Q8IVF4)
active: [17] -0.582
inactive: [1] 0.038 | [2] -0.017 | [3] -0.123 | [4] -0.112 | [5] -0.015 | [6] -0.04 | [7] -0.069 | [8] 0.137 | [9] -0.014 | [10] -0.051 | [11] 0.067 | [12] 0 | [13] 0.069 | [14] 0.064 | [15] 0.044 | [16] -0.05 | [18] 0.139 | [19] 0.022 | [20] -0.029

DHRS1 (UniProt Q96LJ7)
UniProt Q96LJ7, sequence (Q96LJ7 whole entry, looked up): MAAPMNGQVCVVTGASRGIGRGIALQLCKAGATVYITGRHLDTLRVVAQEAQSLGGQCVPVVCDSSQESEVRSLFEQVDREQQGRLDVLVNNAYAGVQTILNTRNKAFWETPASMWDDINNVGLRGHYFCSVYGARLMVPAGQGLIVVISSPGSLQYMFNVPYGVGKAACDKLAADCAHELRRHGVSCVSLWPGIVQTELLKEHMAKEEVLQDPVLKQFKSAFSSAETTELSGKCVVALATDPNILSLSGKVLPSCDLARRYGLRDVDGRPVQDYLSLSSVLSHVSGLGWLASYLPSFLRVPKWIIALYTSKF
inactive: [1] -0.057 | [2] -0.037 | [3] 0.01 | [4] 0.089 | [5] 0.058 | [6] 0.024 | [7] -0.104 | [8] 0.001 | [9] -0.035 | [10] -0.001 | [11] 0.436 | [12] 0.187 | [13] 0.053 | [14] -0.045 | [15] 0.012 | [16] -0.029 | [17] -0.042 | [18] -0.05 | [19] 0.001 | [20] 0.026
